NPSR antagonist: antagonists of human neuropeptide S receptor cAMP signaling; Q6W5P4; CHO-NPSR cells, cAMP TR-FRET, antagonist mode; Potency, µM (doses to about 38.3 µM), inactives show at the top dose activity change, negative = inhibition, actives largely listed as inhibitors; hit rate 1% among 220,000; AID 1461; active = well fitted curve in the direction sought with a large enough effect; inconclusive = small, poorly fitted or top-dose-only effect, or another doubt; inactive = no such curve, though single readings can be large; an effect the other way counts as inactive or inconclusive; note: potency is the fitted concentration of half-maximal effect; nearly all actives have a fitted effect of over 50% in size
Sfp inh: inhibitors of Bacillus subtilis Sfp phosphopantetheinyl transferase; AID 1490; Potency, µM, for the others: largest response in the series, negative = inhibition, most hits filed as inhibitors; hit rate 3.5% among 310,000; Q9F4F7; Biochemical Sfp PPTase activity, qHTS; active = well fitted curve in the direction sought with a large enough effect; inconclusive = small, poorly fitted or top-dose-only effect, or another doubt; inactive = no such curve, though single readings can be large; an effect the other way counts as inactive or inconclusive;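 note: the enzyme is Sfp with the accession as filed and its product quenches rhodamine fluorescence; potency is the fitted concentration of half-maximal effect; 0% = enzyme reaction without inhibitor and -100% = no enzyme wells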
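Compounds were incubated with enzyme (final 15 nM) for 15 min at room temperature before substrate addition started the reaction. Fluorescence at 525 nm excitation, 598 nm emission was recorded immediately and after 30 minutes.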
GoLoco inh red: inhibitors of human Gai1-RGS12 GoLoco interaction (red fluorophore); P63096; Gai1:RGS12 GoLoco peptide FP, rhodamine, 10 min; Potency, µM (series often up to 61.6 µM), for inactives: top-dose activity, negative = inhibition, most hits filed as inhibitors; hit rate 0.44% among 230,000; active = well fitted inhibition curve with a large enough effect, not every such curve was filed as active; inactive = no such curve, though single readings can be large or run the other way; note: potency is the fitted concentration of half-maximal effect; nearly all actives have a fitted effect of over 30% in size
Target sequence (P63096 whole entry, looked up): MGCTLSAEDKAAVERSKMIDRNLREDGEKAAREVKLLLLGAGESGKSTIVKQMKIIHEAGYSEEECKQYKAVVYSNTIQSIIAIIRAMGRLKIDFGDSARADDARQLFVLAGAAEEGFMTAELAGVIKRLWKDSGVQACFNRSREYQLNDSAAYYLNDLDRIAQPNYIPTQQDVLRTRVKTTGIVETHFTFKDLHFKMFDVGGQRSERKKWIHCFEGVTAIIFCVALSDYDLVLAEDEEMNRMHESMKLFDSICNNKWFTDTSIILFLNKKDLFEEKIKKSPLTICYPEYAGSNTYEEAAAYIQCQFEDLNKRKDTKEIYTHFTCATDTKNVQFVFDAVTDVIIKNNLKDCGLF
ALDH1A1 inh: ALDH1A1 (human) enzyme inhibition. P00352. Purified ALDH1A1, NADH fluorescence, propionaldehyde substrate. Potency, µM (titrated, usually from 75.3 µM), without a hit: top-dose activity, negative = inhibition, hits mostly inhibitors. hit rate 7.3% among 220,000. AID 1030;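 note: potency is the fitted concentration of half-maximal effect; plate controls were no enzyme wells and a reference inhibitor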
JMJD2E inh: JMJD2E (human) inhibition; B2RXH2; JMJD2E catalytic domain, FDH-coupled NADH fluorescence (FDH is formaldehyde dehydrogenase); Potency, µM (highest dose often 57.1 µM), inactives show at the top dose activity change, negative = inhibition, hits mostly inhibitors; hit rate 1.6% among 230,000; AID 2147;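 note: potency is the fitted concentration of half-maximal effect; 0% = wells with enzyme and -100% = buffer wells without enzyme; nearly all actives have a fitted effect of over 50% in size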
Coupling enz: counter-screen for Giardia aldolase inhibitors: coupling enzyme system. coupling enzyme system counterscreen, AmpLite Red fluorescence. activity change, negative = inhibition, % at 58.2 µM, hits read low. hit rate 0.67% among 290,000; in the data active = activity change below about -30%
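Fluorescence at 525 nm excitation and 598 nm emission measured inhibition of the coupled detection system without aldolase. Compounds (at 57.5 uM final) were preincubated 10 min at room temperature with coupling enzyme reagent before a 20 min substrate/AmpLite Red step.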
* marks the source's active call; other numbers are inactive results; [ ] = remark or other dose. Compounds with a hit are over-represented: about 8.5% of the library has one in this group of screens. Unless noted, calls come from the whole dose curve; as a rule, active = well fitted inhibition curve with a large enough effect (not every such curve was filed as active); inconclusive = small, poorly fitted or top-dose-only effect, or another doubt; inactive = no such curve, though single readings can be large or run the other way. Unless noted, % is set by controls: 0 for no effect and ±100 for the full control effect.

Screening COc1ccc(OCc2nn3c(-c4ccco4)nnc3s2)cc1 returned NPSR antagonist -13%[46.1 µM], Sfp inh -6%, ALDH1A1 inh 32µM*, JMJD2E inh -23% and Coupling enz -3.
`Cn1c(Cc2cccs2)nnc1SCC(=O)N1CCc2ccccc21` gave NPSR antagonist -14%[46.1 µM], Sfp inh 6%, GoLoco inh red 4%, ALDH1A1 inh -8%, JMJD2E inh -1% and Coupling enz -9.
For COC(=O)CN(c1ccc(OC)cc1OC)S(=O)(=O)c1ccccc1[N+](=O)[O-] the results were NPSR antagonist -8%, Sfp inh inconclusive, GoLoco inh red 7%, ALDH1A1 inh 19µM*, JMJD2E inh -2% and Coupling enz 4.
Cc1ccccc1C(=O)NC(=S)Nc1ccc(S(=O)(=O)N2CCN(C)CC2)cc1 was read as NPSR antagonist -2%[46.1 µM], Sfp inh inconclusive, GoLoco inh red -18%, ALDH1A1 inh 10µM*, JMJD2E inh 2% and Coupling enz 1.
O=C(NCc1ccccc1Cl)c1cnc2n(c1=O)CCS2 was read as NPSR antagonist -17%[46.1 µM], Sfp inh inconclusive, GoLoco inh red 2%, ALDH1A1 inh 14µM*, JMJD2E inh -14% and Coupling enz 2.
For CC(=O)C1=C(C)Nc2ncnn2C1c1ccccc1F (configuration not stated) the results were Sfp inh 9% and Coupling enz -12.
`CC(C)Cn1[nH]c2c3c(ccc2c1=O)C(=O)c1ccccc1C3=O` gave NPSR antagonist -25%[46.1 µM], Sfp inh -3%, GoLoco inh red 2%, ALDH1A1 inh inconclusive, JMJD2E inh 11% and Coupling enz -30*.
`O=C(/C=C/c1ccco1)N1CCc2ccccc21` gave NPSR antagonist -18%, Sfp inh inconclusive, GoLoco inh red 10%, ALDH1A1 inh inconclusive, JMJD2E inh 1% and Coupling enz -2.
O=C(Nc1ccc2cn[nH]c2c1)c1ccccc1F was read as NPSR antagonist 4%, Sfp inh 2%, GoLoco inh red 8%, ALDH1A1 inh 7%, JMJD2E inh 0% and Coupling enz 0.
`Cc1cc(C(=O)CCl)c(C)n1-c1cccc([N+](=O)[O-])c1` gave NPSR antagonist -19%, Sfp inh 5%, GoLoco inh red 15%, ALDH1A1 inh 0.32µM*, JMJD2E inh -29% and Coupling enz 3.
For CCN(C(=O)CSc1nnc(Cn2nnc3ccccc32)o1)c1nc(C)cs1 the results were NPSR antagonist -7%[46.1 µM], Sfp inh 20µM*, GoLoco inh red 15%, ALDH1A1 inh inconclusive, JMJD2E inh -7% and Coupling enz 1.
For COc1ccc(NC(=O)CSc2nnnn2C2CC3C=CC2C3)cc1 (configuration not stated) the results were Sfp inh 6%.
For CCOc1cccc(C(=O)NC(=S)Nc2ccc3c(c2)OCCO3)c1 the results were NPSR antagonist -19%, Sfp inh 1%, GoLoco inh red 2%, ALDH1A1 inh 4µM*, JMJD2E inh -7% and Coupling enz 0.
Cc1ccc(C(=O)N/C(=C/c2ccco2)C(=O)Nc2cccc(C(=O)O)c2)cc1 was read as Sfp inh 45µM* and Coupling enz -1.
CCN1C(=O)C(C(=O)c2ccccc2)SC1=S (configuration not stated) was read as NPSR antagonist -3%, Sfp inh 20µM*, GoLoco inh red 86%, ALDH1A1 inh 7.5µM*, JMJD2E inh -11% and Coupling enz 5.
Screening Cc1csc2c(N3CCN(C(=O)c4ccc(C(C)(C)C)cc4)CC3)ncnc12 returned NPSR antagonist 22%, Sfp inh -18%, GoLoco inh red 3%, ALDH1A1 inh 16µM*, JMJD2E inh -8% and Coupling enz -1.
`CCCCCCN(C(=O)CCCCCN1C(=O)NC(c2ccc(-c3ccccc3)cc2)C(C(=O)OCc2ccccc2)=C1C)C(C(=O)NCCCC)c1ccc(OCC(=O)OC)c(C(=O)OC)c1` (configuration not stated) gave NPSR antagonist -9%, Sfp inh 11%, GoLoco inh red -2%, JMJD2E inh 1% and Coupling enz 4.
COc1cc(OC)cc(C(=O)NCC(=O)OC2CCOC2=O)c1 (configuration not stated) was read as NPSR antagonist -3%[46.1 µM], Sfp inh 18%, GoLoco inh red 0%, ALDH1A1 inh 6%, JMJD2E inh 4% and Coupling enz 1.
